# Test results taken from the supplement of paper PMC12282887.
# ± gives the standard deviation of the averaged measurements.
# Tested on: E. coli BW25113 marRABp lux reporter
# Test: promoter activity interaction Z-score (Lux/OD deviation from empty-vector control); higher = stronger promoter induction by the compound
# Procedure: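 E. coli BW25113 (wild type or ΔmarA/ΔsoxS/Δrob) carrying pTU175 luxCDABE promoter reporters was grown in LB in 384-well plates at 37°C with each of 94 compounds at 4 two-fold concentrations, in biological duplicates. Luminescence and OD600 were read every 30 min for 12 h and integrated as AUC over 8 h (0-8 h WT, 1-9 h mutants). Lux AUC was divided by OD AUC; the interaction score is the residual of a Huber robust fit of each promoter against the empty-vector control, then Z-transformed per promoter.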
smiles,measurement,setting,value
O=C(/C=C/C=C/c1ccc2c(c1)OCO2)N1CCCCC1 [Piperine],promoter activity interaction Z-score,"17.8 µg/ml, genetic background: wild type",-0.274 ± 0.019
same,promoter activity interaction Z-score,"17.8 µg/ml, genetic background: ΔmarA",-0.301 ± 0.051
same,promoter activity interaction Z-score,"17.8 µg/ml, genetic background: Δrob",-0.434 ± 0.098
same,promoter activity interaction Z-score,"17.8 µg/ml, genetic background: ΔsoxS",-0.317 ± 0.29
same,promoter activity interaction Z-score,"35.7 µg/ml, genetic background: wild type",-0.476 ± 0.17
same,promoter activity interaction Z-score,"35.7 µg/ml, genetic background: ΔmarA",-0.752 ± 0.41
same,promoter activity interaction Z-score,"35.7 µg/ml, genetic background: Δrob",-0.43 ± 0.21
same,promoter activity interaction Z-score,"35.7 µg/ml, genetic background: ΔsoxS",-0.378 ± 0.24
same,promoter activity interaction Z-score,"71.3 µg/ml, genetic background: wild type",-0.335 ± 0.037
same,promoter activity interaction Z-score,"71.3 µg/ml, genetic background: ΔmarA",-0.48 ± 0.25
same,promoter activity interaction Z-score,"71.3 µg/ml, genetic background: Δrob",-0.399 ± 0.2
same,promoter activity interaction Z-score,"71.3 µg/ml, genetic background: ΔsoxS",-0.463 ± 0.46
same,promoter activity interaction Z-score,"142.7 µg/ml, genetic background: wild type",-0.425 ± 0.28
same,promoter activity interaction Z-score,"142.7 µg/ml, genetic background: ΔmarA",-0.375 ± 0.13
same,promoter activity interaction Z-score,"142.7 µg/ml, genetic background: Δrob",-0.33 ± 0.27
same,promoter activity interaction Z-score,"142.7 µg/ml, genetic background: ΔsoxS",-0.0869 ± 0.48
CC[n+]1c(-c2ccccc2)c2cc(N)ccc2c2ccc(N)cc21 [Ethidiumbromide],promoter activity interaction Z-score,"24.6 µg/ml, genetic background: wild type",0.958 ± 0.21
same,promoter activity interaction Z-score,"24.6 µg/ml, genetic background: ΔmarA",0.99 ± 0.055
same,promoter activity interaction Z-score,"24.6 µg/ml, genetic background: Δrob",0.804 ± 0.17
same,promoter activity interaction Z-score,"24.6 µg/ml, genetic background: ΔsoxS",0.684 ± 0.19
same,promoter activity interaction Z-score,"49.3 µg/ml, genetic background: wild type",1.32 ± 0.076
same,promoter activity interaction Z-score,"49.3 µg/ml, genetic background: ΔmarA",1.56 ± 0.57
same,promoter activity interaction Z-score,"49.3 µg/ml, genetic background: Δrob",1.1 ± 0.13
same,promoter activity interaction Z-score,"49.3 µg/ml, genetic background: ΔsoxS",1.368 ± 0.0038
same,promoter activity interaction Z-score,"98.6 µg/ml, genetic background: wild type",1.6 ± 0.43
same,promoter activity interaction Z-score,"98.6 µg/ml, genetic background: ΔmarA",1.57 ± 0.26
same,promoter activity interaction Z-score,"98.6 µg/ml, genetic background: Δrob",1.07 ± 0.073
same,promoter activity interaction Z-score,"98.6 µg/ml, genetic background: ΔsoxS",1.15 ± 0.091
CN(C)C(=O)C(CCN1CCC(O)(c2ccc(Cl)cc2)CC1)(c1ccccc1)c1ccccc1 [Loperamide],promoter activity interaction Z-score,"32.1 µg/ml, genetic background: wild type",-0.202 ± 0.03
same,promoter activity interaction Z-score,"32.1 µg/ml, genetic background: ΔmarA",-0.0422 ± 0.33
same,promoter activity interaction Z-score,"32.1 µg/ml, genetic background: Δrob",-0.0553 ± 0.2
same,promoter activity interaction Z-score,"32.1 µg/ml, genetic background: ΔsoxS",-0.22 ± 0.2
same,promoter activity interaction Z-score,"64.2 µg/ml, genetic background: wild type",-0.233 ± 0.17
same,promoter activity interaction Z-score,"64.2 µg/ml, genetic background: ΔmarA",0.346 ± 0.1
same,promoter activity interaction Z-score,"64.2 µg/ml, genetic background: Δrob",-0.132 ± 0.024
same,promoter activity interaction Z-score,"64.2 µg/ml, genetic background: ΔsoxS",-0.171 ± 0.18
same,promoter activity interaction Z-score,"128.4 µg/ml, genetic background: wild type",-0.314 ± 0.22
same,promoter activity interaction Z-score,"128.4 µg/ml, genetic background: ΔmarA",0.0947 ± 0.21
same,promoter activity interaction Z-score,"128.4 µg/ml, genetic background: Δrob",-0.192 ± 0.036
same,promoter activity interaction Z-score,"128.4 µg/ml, genetic background: ΔsoxS",-0.213 ± 0.17
same,promoter activity interaction Z-score,"256.8 µg/ml, genetic background: wild type",-0.0275 ± 0.19
same,promoter activity interaction Z-score,"256.8 µg/ml, genetic background: ΔmarA",0.711 ± 0.64
same,promoter activity interaction Z-score,"256.8 µg/ml, genetic background: Δrob",-0.0389 ± 0.11
same,promoter activity interaction Z-score,"256.8 µg/ml, genetic background: ΔsoxS",-0.046 ± 0.47
